Inconclusive results are not listed. The source made the active and inactive calls. Calls follow the shape of the dose curve; as a rule, active = well fitted curve in the direction sought with a large enough effect; inconclusive = small, poorly fitted or top-dose-only effect, or another doubt; inactive = no such curve, though single readings can be large; an effect the other way counts as inactive or inconclusive.
What was measured:
[1] = molecular target: Glutathione peroxidase 1 (Homo sapiens) (UniProt P07203); assay: Primary qHTS Assay for Inhibitors of Recombinant Selenoprotein Glutathione Peroxidase 1 (GPX1) (AID 1845191); also: nearly all actives have a fitted effect of over 65% in size
Glutathione peroxidase 1 (Homo sapiens), sequence (P07203 whole entry, looked up): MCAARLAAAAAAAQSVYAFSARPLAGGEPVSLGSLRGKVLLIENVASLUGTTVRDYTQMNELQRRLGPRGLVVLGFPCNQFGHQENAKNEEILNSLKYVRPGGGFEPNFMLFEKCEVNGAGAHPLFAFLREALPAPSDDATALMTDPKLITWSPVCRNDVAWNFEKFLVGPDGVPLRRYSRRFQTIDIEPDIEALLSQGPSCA
Procedure, shortened: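 Recombinant GPX1 (10 nM final) was preincubated with compound for 30 min at room temperature, then reacted with 1 mM GSH, 0.5 mM CHP, 0.5 mM NADPH and 100 nM glutathione reductase; NADPH fluorescence (340/450 nm) was read at 0 and 15 min.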

[2] = molecular target: Phospholipid hydroperoxide glutathione peroxidase GPX4 (Homo sapiens) (UniProt P36969); assay: Primary qHTS Assay for Inhibitors of Recombinant Selenoprotein Glutathione Peroxidase 4 (GPX4) (AID 1845192); also: nearly all actives have a fitted effect of over 65% in size
Phospholipid hydroperoxide glutathione peroxidase GPX4 (Homo sapiens), sequence (P36969 whole entry, looked up): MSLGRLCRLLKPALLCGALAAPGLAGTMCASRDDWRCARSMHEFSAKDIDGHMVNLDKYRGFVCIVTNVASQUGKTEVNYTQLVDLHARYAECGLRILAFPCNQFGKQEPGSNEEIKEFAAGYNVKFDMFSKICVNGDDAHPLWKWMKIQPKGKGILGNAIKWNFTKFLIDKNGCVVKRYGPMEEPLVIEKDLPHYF
Procedure, shortened: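 GR-coupled readout: 100 nM GR, 1 mM GSH, 0.5 mM NADPH; NADPH fluorescence (ex 340/em 450 nm) read at t=0 and after 15 min RT. GPX4 200 nM, preincubated 30 min with compound; substrate 0.5 mM CHP.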

[3] = molecular target: Luciferin 4-monooxygenase (Photinus pyralis) (UniProt P08659); assay: Primary firefly luciferase (FLuc) qHTS assay for identification of artifact compounds. (AID 1845220); also: nearly all actives have a fitted effect of over 60% in size
Procedure, shortened: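 In this counter-screen for luciferase artifacts, test compounds met substrate (10 uM each luciferin and ATP) before 10 nM enzyme started the reaction. Light output was measured 5 min later.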

[4] = system: Nanoluciferase (engineered Oplophorus gracilirostris luciferase); assay: Primary Nanoluciferase (NLuc) qHTS assay for identification of artifact compounds. (AID 1845222);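 also: NLuc secreted into diluted conditioned medium of S16 cells; series mostly up to about 54 µM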
Procedure, shortened: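 Using secreted nanoluciferase in S16 culture medium (0.22 um filtered, 1:55 dilution), compounds were preincubated 15 min at RT. Signal was generated with Nano-Glo reagent (1:100) over 5 min.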

[5] = Primary redox qHTS assay for identification of artifact compounds. (AID 1845223)
Procedure, shortened: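 Amplex Red (25 uM) and HRP (250 mU/mL) in HBSS, with compounds for 15 min, then 250 uM DTT for 30 min, room temperature, dark. Fluorescence 525/598 nm read; normalized to DMSO and 10 uM DA3003; Hill fit.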

Measured: Potency

CC(NC(=O)CC(=O)O)C(=O)Nc1ccccc1C(N)=O (stereo not given)
inactive: all assays above

C[C@]1(O)CC[C@@H]2C(C(=O)O)=CO[C@@H](O[C@@H]3O[C@H](CO)[C@@H](O)[C@H](O)[C@H]3O)[C@@H]21
inactive: all assays above

CC1=C(C(=O)OC2OC(COC3OC(CO)C(O)C(O)C3O)C(O)C(O)C2O)C(C)(C)CCC1 (stereo not given)
inactive: all assays above

CC1=C2C(=O)C=C(CO)C2[C@H]2OC(=O)[C@H](C)[C@@H]2[C@@H](OC(=O)Cc2ccc(O)cc2)C1 (stereo not given in full)
inactive: all assays above

Nc1c(-c2ccccc2)nc(Cl)c2c(O)n[nH]c(=O)c12
inactive: all assays above

COCC1OC(OC(C)(C)C2CCC3(C)C=C(C4CCC5C4(C)CC(O)C4OC(C(C)(C)O)CCC45C)CCC3O2)C(NC(C)=O)C(O)C1O (stereo not given)
inactive: all assays above

CC1CCC2C(C(=O)O)=CC3(O)CC(C)(C)CC123 (stereo not given)
inactive: all assays above

CCC1=C(C)C(=O)C(C)CC12C(=O)CCC2C(=O)O (stereo not given)
inactive: all assays above

C[C@H]1CC[C@H]2[C@@H](C=C[C@@](C)(O)[C@]2(C)C(=O)CCO)C1
inactive: all assays above

Cc1ccc(Nc2nnc(-c3ccc([N+](=O)[O-])cc3)o2)cc1Cl
inactive: all assays above

O=C(O)Cc1cn([C@@H]2O[C@H](CO)[C@@H](O)[C@H](O)[C@H]2O[C@@H]2O[C@H](CO)[C@@H](O)[C@H](O)[C@H]2O)c2ccccc12
inactive: all assays above

COc1cc(Nc2nc3ccccc3nc2NS(=O)(=O)c2cccc(NC(=O)c3ccc(C)c(OC)c3)c2)cc(OC)c1
inactive: all assays above

O=C(/C=C/c1ccc(O)cc1)OC[C@H]1O[C@H](O[C@@]2(CO)O[C@@H](CO)[C@H](O)[C@H]2O)[C@H](O)[C@@H](O)[C@@H]1O
inactive: all assays above

COc1cc(C(O)C2COC(c3ccc(OC4OC(CO)C(O)C(O)C4O)c(OC)c3)C2CO)ccc1O (stereo not given)
inactive: all assays above

CC(C)=CCC[C@@](C)(O)[C@H]1CC[C@]2(C)[C@@H]1[C@H](O)CC1[C@@]3(C)CC[C@H](O[C@@H]4O[C@H](CO)[C@@H](O)[C@H](O)[C@H]4O[C@@H]4O[C@H](CO)[C@@H](O)[C@H](O)[C@H]4O)C(C)(C)[C@@H]3CC[C@]12C (stereo not given in full)
inactive: all assays above

C=C[C@@](C)(CCC=C(C)C)O[C@@H]1O[C@H](CO[C@@H]2OC[C@H](O)[C@H](O)[C@H]2O)[C@@H](O)[C@H](O)[C@H]1O
inactive: all assays above

COc1c(C)c(OCC(O)C(C)(C)O)cc2c1CNC2=O (stereo not given)
inactive: all assays above

OC[C@@]1(O)CO[C@H](OC[C@H]2O[C@@H](OC(CCCCc3ccc(O)cc3)CCc3ccc(O)cc3)[C@H](O[C@H]3OC[C@](O)(CO)[C@H]3O)[C@@H](O)[C@@H]2O)[C@@H]1O (stereo not given in full)
inactive: all assays above

CC(=O)OC[C@@]12C(=O)C[C@@H](C)[C@]3(C[C@@H](c4ccoc4)OC3=O)[C@H]1CC[C@H](OC(C)=O)[C@]21CO1
inactive: all assays above

CC1=C(CO)C2(C)CCCC(C)(C)C2C(O)C1O (stereo not given)
inactive: all assays above

O=C(O)C[C@H]1CCC(=O)[C@@H]1C/C=C\CCO
inactive: all assays above

COc1cc2c(c(O)c1OC/C=C(\C)CC/C=C(/C)CCC=C(C)C)CN(C(CCC(=O)O)C(=O)O)C2=O (stereo not given)
inactive: all assays above

Oc1ccc2c(-c3c(-c4ccccn4)nn4c3CCC4)ccnc2c1
inactive: all assays above

CC(C)C(NC(=O)c1ccc(O)cc1)C(=O)N1CCCC1C(=O)Nc1c(O)cccc1C(=O)O (stereo not given)
inactive: all assays above
